Compound activity from PubChem BioAssay.
HCMV antiviral = blocks human cytomegalovirus replication. HFF cells, HCMV-luciferase reporter, 72 h; stronger effect = lower value. activity change, negative = inhibition, % at 57.5 µM. hit rate 4.5% among 410,000. AID 1259415; in the data active = activity change below about -60%; inconclusive = no clear call, values can overlap the other calls; inactive = above about -39%
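Inhibition of viral replication was scored as loss of reporter luminescence in HFFs infected with HCMV-luciferase (MOI 1 PFU/cell) for 72 h; compounds tested at 2 doses, normalized to buffer and Salinomycin controls.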
Pf growth 96h = P. falciparum growth inhibition at 96 hour, primary screen for plastid delayed-death inhibitors. hit rate 6.9% among 320,000. AID 504834. Potency, µM (series often up to 28.7 µM), for inactives: at the top dose activity change, negative = inhibition, hits mostly inhibitors. P. falciparum luciferase reporter growth, 96 h; also: potency is read from the fitted curve at half-maximal effect
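Parasite growth measured via integrated firefly luciferase reporter in P. falciparum. Infected erythrocytes at 2% hematocrit, 0.05% parasitemia final were treated 96 hours at 37 C under 5% CO2, and luminescence was read.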
FBPA Giardia inh = inhibitors of Giardia lamblia fructose-1,6-bisphosphate aldolase. Potency, µM (titrated, usually from 59.6 µM), without a hit: at the top dose activity, negative = inhibition, actives largely listed as inhibitors. hit rate 0.71% among 290,000. A8B2U2. purified Giardia FBPA; also: potency is read from the fitted curve at half-maximal effect; nearly all actives have a fitted effect of over 55% in size
Target sequence (A8B2U2 whole entry, looked up): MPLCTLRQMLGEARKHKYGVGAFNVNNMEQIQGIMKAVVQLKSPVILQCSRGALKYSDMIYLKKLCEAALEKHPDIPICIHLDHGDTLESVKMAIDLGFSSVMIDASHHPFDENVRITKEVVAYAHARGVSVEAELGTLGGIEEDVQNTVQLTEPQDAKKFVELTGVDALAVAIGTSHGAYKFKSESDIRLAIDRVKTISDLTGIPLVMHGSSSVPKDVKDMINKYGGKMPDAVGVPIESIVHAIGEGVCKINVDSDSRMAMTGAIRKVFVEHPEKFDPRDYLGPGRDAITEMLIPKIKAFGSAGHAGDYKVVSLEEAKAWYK
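40 nM FBPA preincubated 10 min at RT with compound (up to 57.5 uM final), then substrate plus GAPDH/TPI/NAD/arsenate coupling and diaphorase/resazurin added. Fluorescence read after 20 min at RT, 525/598 nm.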
Sm TGR block = S. mansoni TGR enzyme inhibition. Q962Y6. purified TGR, DTNB reduction, TNB absorbance 405 nm. Potency, µM (highest dose often 114 µM), for inactives: at the top dose activity change, negative = inhibition, most hits filed as inhibitors. hit rate 3% among 360,000. AID 485364; also: potency is read from the fitted curve at half-maximal effect; nearly all actives have a fitted effect of over 60% in size
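TGR 20 nM + NADPH 100 uM (dispensed conc.), cpd preinc 15 min RT; start with NADPH (500 uM addition) then DTNB (15 mM addition). Kinetic TNB absorbance, 405 nm filter. Four-parameter Hill fit across titration.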
Pf growth 48h = P. falciparum growth inhibition at 48 hours (one generation). P. falciparum luciferase growth in erythrocytes, 48 h. Potency, µM (series often up to 28.7 µM), for the others: top-dose activity change, negative = inhibition, most hits filed as inhibitors. hit rate 5.9% among 310,000; also: potency is read from the fitted curve at half-maximal effect
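Luminescence readout; reporter = integrated firefly luciferase in P. falciparum. RBC culture at 2% hematocrit, 0.1% parasitemia final, 37 C/5% CO2; decreased signal taken as growth inhibition.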
* marks the source's active call; other numbers are inactive results; ? = inconclusive; . = no result given; ! = a repeat was not active; [ ] = another dose, or the depositor's remark. Sampled rows, rich in hits. Any-hit rate of the full collection: about 14%. Unless noted, calls follow the shape of the dose curve; as a rule, active = well fitted curve in the direction sought with a large enough effect; inconclusive = small, poorly fitted or top-dose-only effect, or another doubt; inactive = no such curve, though single readings can be large; an effect the other way counts as inactive or inconclusive. % is scaled to controls: 0 for no effect and ±100 for the full control effect.

SMILES	HCMV antiviral	Pf growth 96h	FBPA Giardia inh	Sm TGR block	Pf growth 48h
CCc1ccc(CN2CCC(C(=O)Nc3ccc(Oc4ccccc4)nc3)CC2)o1	-72*	-40%	-9%	-33%	?
Cc1ccc(C(=O)Nc2ccc(SC(F)F)cc2)s1	-15	-14%	-19%	-1%	115%
CC(Sc1nnc(C2CC2)n1-c1ccccc1)C(=O)N1CCCC1 (centres undefined)	-17	?	.	32µM*	33%
CC(=O)N1CCc2cc(S(=O)(=O)NCCC(=O)Nc3cccc(C)c3C)ccc21	-30	3.7µM*	-4%	-4%	?
O=C(Nc1cccc(Cl)c1)c1ccc2c(c1)OCCO2	97	4%	0%	5%	255%
O=C1CCCc2c1ccc1ccccc21	13	.	.	.	.
Cc1ccc(C)c(NC(=O)Cn2cnc3c(oc4ccccc43)c2=O)c1	34	?	0%	-3%	10µM*
Cc1ccc(S(=O)(=O)N2CCCC2C(=O)Nc2ccc(O)cc2)cc1 (centres undefined)	-13	5.2µM*	0%	-13%	-21%
Cc1ccc(-c2ccc([C@H]3[C@@H]4C=CCC[C@@]4(C)C(=O)N3Cc3ccccc3)c(F)c2)cc1	87	13µM*	2%	9%	?
O=C(NCCCOc1ccc([N+](=O)[O-])cc1Cl)OCc1ccccc1	-7	.	.	.	.
COc1ccccc1NC(=O)CSc1ccc(-c2ccccn2)nn1	-101*!	?	.	-1%	?
CCOc1cc(C)nc(NCc2ccccc2)n1	26	?	2%	3%	.
COc1ccc(-n2cccc2/C=C2/NC(=O)N(c3cccc(Cl)c3)C2=O)cc1	41	72%	4%	-4%	18%
COCCNC(=O)c1ccc(C)c(NC(=O)C2=C(C)OCCS2)c1	28	39%	1%	-25%	40%
O=C(CCCOc1ccc(Cl)cc1Cl)Nc1ccncc1	-61*	-41%	-7%	-32%	.
O=C(NNC(=S)NC(=O)C12CC3CC(CC(C3)C1)C2)c1ccncc1	?	3.3µM*	-18%	0%	3.3µM*
CC1(C(=O)O)CCN1C(=O)c1cccnc1Oc1ccccc1 (centres undefined)	4	.	.	.	.
COc1ccc(CNC(=O)CC2C[C@H](C(=O)N3CCOCC3)[C@@]3(CCC4CCCC4)c4[nH]c5ccccc5c4CCN3C2=O)cc1OC (some centres undefined)	-31	.	.	.	.
O=c1[nH]c(=S)[nH]c2c1C(c1ccc(Cl)cc1)OC(CCc1ccccc1)C2 (centres undefined)	-1	.	.	.	.
O=C(c1ccco1)N1CCN(CCOCCOc2cccc3ccccc23)CC1	99	12µM*	-18%	8%	.
CCc1nn(CC(=O)Nc2ccc(N(CC)CC)cc2C)c(=O)c2cc3sccc3n12	3	.	.	2%	.
O=C(C=Cc1cccnc1)c1ccccc1	-25	.	.	.	.
CC(=O)Nc1cccc(C(=O)OC(C(=O)c2ccc(C)cc2)c2ccccc2)c1 (centres undefined)	-1	78%	.	2%	1.5µM*
COc1cc(NC(=O)COc2ccc3c(C)cc(=O)oc3c2C)cc(OC)c1OC	-19	?	2%	-3%	?
Cn1cc(Cl)c(C(=O)N/N=C/c2ccc(OS(=O)(=O)c3ccccc3)cc2)n1	-28	9.3µM*	1%	-3%	?
SMILES	HCMV antiviral	Pf growth 96h	FBPA Giardia inh	Sm TGR block	Pf growth 48h
CCN(CC(=O)Nc1c(F)cccc1F)C(=O)c1ccc2c(c1)C(=O)N(c1ccccc1C)C2=O	-26	.	.	.	.
CCOc1ccc(CNc2nc3nc(C)c(Cc4ccccc4)c(=O)n3[nH]2)cc1	4	.	.	2%	.
CC(C)CCNC(=O)c1ccc(-n2cnc3cccnc32)cc1	?	29%	-1%	0%	-17%
Cc1ccc(C(C)C)c(OCC(=O)NCC(c2cccs2)N2CCOCC2)c1 (centres undefined)	?	10µM*	.	5%	13µM*
CCOc1ccccc1NC(=S)N1CCN(c2cccc(OC)c2)CC1	-23	?	2%	-4%	-27%
CN1CCN(c2ncc3nc(-c4cccs4)c(=O)n(CCC#N)c3n2)CC1	.	.	1%	.	.
Cc1cc(C)cc(OCC(=O)NN2Cc3ccccc3C2=N)c1	?	6.6µM*	-11%	7%	.
O=C(/C=C/c1ccc(F)cc1)NC(=S)NC1CCCCC1	-20	3.3µM*	-3%	-29%	?
Nc1ccccc1/C=C/c1ccccc1N	33	.	.	.	.
CCN(CC)C(=O)c1sc2c(c1C)c(=O)n(Cc1ccccc1)c(=O)n2CC(=O)Nc1ccc(OC)cc1	0	.	.	10%	.
CC(C)Nc1nnc(Sc2ccc(Cl)cc2[N+](=O)[O-])s1	5	?	-3%	-3%	-3%
C[C@@H](O)C(N)C(=O)O (some centres undefined)	.	.	0%	.	.
CC1C/C(=C/c2ccncc2)C(=O)/C(=C/c2ccncc2)C1 (centres undefined)	-101*	-22%	-3%	-3%	?
Cc1ccc(-n2nc3c([n+]2[O-])CCc2c-3no[n+]2[O-])cc1	-78*	-1%	-1%	1%	26%
Cc1ccc(NC(=O)CSc2nc(=O)n(CCCN3CCOCC3)c3c2CCCC3)cc1	-19	-24%	.	2%	13µM*
CC(=O)N1CCc2cc(S(=O)(=O)N3CCN(c4ccc(C)cc4)C(C)C3)ccc21 (centres undefined)	?	.	.	1%	.
FC(F)(F)c1cccc(Nc2cc(-c3ccccc3)nc3ncnn23)c1	?	5%	11%	8%	-18%
COc1ccc(NC(=O)CCS(=O)(=O)c2nc(-c3cccs3)cc(C(F)(F)F)n2)cc1	-101*	.	.	20µM*	.
CCOC(=O)c1ccc(NC(=O)N2CCN(c3cccc(OC)c3)CC2)cc1	1	-2%	-6%	18%	?
CC(=O)Nc1ccc2c(c1)CCCC2=O	16	34%	-16%	32µM*	52%
NS(=O)(=O)c1cc(C(=O)N=Nc2c(O)[nH]c3ccccc23)ccc1Cl	-29	1.5µM*	-14%	11%	10µM*
O=C1C(C2=C(O)c3ccccc3C2=O)=Nc2ccccc21	-78*	24%	-21%	?	6%
CCCC[n+]1ccn(-c2nc3ccccc3nc2[N-]S(=O)(=O)c2ccc(C)cc2)c1	4	1%	-1%	-18%	.
COc1ccc(N2CCN(C(=O)c3ccc(CNS(=O)(=O)c4cc(C)ccc4C)cc3)CC2)cc1	?	-1%	.	-3%	-4%
